# How the values were obtained:
# Assay in all cases: PBM binding z-score (relative to random genomic background probes); higher = stronger binding; sequences stand for … in GC…GCGATTGACAGCGTAGAATGAAGG
# [1] = tested on: RARb homodimer (NR concentration 270 nM)
# Summary of the method: (§1)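 Binding z-scores take random background probes as their reference. They come from custom Agilent 4×180K protein-binding microarrays incubated 1 h with ligand-free nuclear receptor dimers, with antibodies against each partner (one per run) detecting binding. Scanned fluorescence was regression-normalized.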
# [2] = tested on: RARg:RXRa (NR concentration 270 nM, RXRa partner concentration 90 nM)
# Summary of the method: as §1
# [3] = tested on: RARg homodimer (NR concentration 270 nM)
# Summary of the method: as §1
# [4] = tested on: RXRa DBDmut IVT, anti-RXR (DBD mutation: RXRa K156A/R161A, NR concentration 90 nM)
# Summary of the method: as §1
# [5] = tested on: RXRa homodimer (NR concentration 180 nM)
# Summary of the method: as §1
# [6] = tested on: THRa:RXRa (NR concentration 90 nM, RXRa partner concentration 90 nM)
# Summary of the method: as §1
# [7] = tested on: THRa homodimer (NR concentration 90 nM)
# Summary of the method: as §1
# [8] = tested on: VDR homodimer (NR concentration 270 nM)
# Summary of the method: as §1
sequence,measurement,setting,value
TCATATAGGTTATACAGGTGAAAGTCGGCATCTA,PBM binding z-score,[1],1.48
same,PBM binding z-score,[2],1.73
same,PBM binding z-score,[3],1.29
same,PBM binding z-score,[4],2.09
same,PBM binding z-score,[5],2.2
same,PBM binding z-score,[6],1.92
same,PBM binding z-score,[7],0.477
same,PBM binding z-score,[8],0.534
CGAACTAGGTCATCCAGGAGAGTGAATACATTGA,PBM binding z-score,[1],2.87
same,PBM binding z-score,[2],3.87
same,PBM binding z-score,[3],4.68
same,PBM binding z-score,[4],2.19
same,PBM binding z-score,[5],2.84
same,PBM binding z-score,[6],2.93
same,PBM binding z-score,[7],0.976
same,PBM binding z-score,[8],0.755
AGAACGAGGTTATTAAGATCAGGGAATTGCGGTC,PBM binding z-score,[1],0.861
same,PBM binding z-score,[2],0.912
same,PBM binding z-score,[3],0.734
same,PBM binding z-score,[4],1.68
same,PBM binding z-score,[5],1.82
same,PBM binding z-score,[6],1.65
same,PBM binding z-score,[7],0.227
same,PBM binding z-score,[8],1.33
ATATGTTGGTTAGCTGGGGTCATTCAGACTAGGC,PBM binding z-score,[1],3.55
same,PBM binding z-score,[2],3.66
same,PBM binding z-score,[3],2.3
same,PBM binding z-score,[4],1.91
same,PBM binding z-score,[5],4.97
same,PBM binding z-score,[6],4.21
same,PBM binding z-score,[7],3.57
same,PBM binding z-score,[8],5.32
TCTTGTAGATCAACAGGAGGTTAAGATAGATCGA,PBM binding z-score,[1],0.539
same,PBM binding z-score,[2],1.16
same,PBM binding z-score,[3],0.391
same,PBM binding z-score,[4],0.496
same,PBM binding z-score,[5],1.04
same,PBM binding z-score,[6],0.854
same,PBM binding z-score,[7],-0.513
same,PBM binding z-score,[8],-0.27
TCATATAGCTAATACAGGTGAAAGTCGGCATCTA,PBM binding z-score,[1],-0.00242
same,PBM binding z-score,[2],0.298
same,PBM binding z-score,[3],0.338
same,PBM binding z-score,[4],1.09
same,PBM binding z-score,[5],0.758
same,PBM binding z-score,[6],0.42
same,PBM binding z-score,[7],-0.541
same,PBM binding z-score,[8],-0.107
ACTAGTTGGTCAGCTGAGGTCACTCACAATTCGG,PBM binding z-score,[1],4.24
same,PBM binding z-score,[2],3.48
same,PBM binding z-score,[3],3.38
same,PBM binding z-score,[4],1.11
same,PBM binding z-score,[5],3.13
same,PBM binding z-score,[6],4.98
same,PBM binding z-score,[7],4.9
same,PBM binding z-score,[8],2.68
AGTCAAAGTTCAGGAAGAGGTAACGTAAAGCACG,PBM binding z-score,[1],3.02
same,PBM binding z-score,[2],5.33
same,PBM binding z-score,[3],4.81
same,PBM binding z-score,[4],2.79
same,PBM binding z-score,[5],2.93
same,PBM binding z-score,[6],2.91
same,PBM binding z-score,[7],0.341
same,PBM binding z-score,[8],1.81
CCTTACGGGTCACGAGGTAATAGCACGACGAGCG,PBM binding z-score,[1],3.32
same,PBM binding z-score,[2],5.87
same,PBM binding z-score,[3],5.34
same,PBM binding z-score,[4],1.67
same,PBM binding z-score,[5],6.56
same,PBM binding z-score,[6],3.52
same,PBM binding z-score,[7],0.849
same,PBM binding z-score,[8],0.979
CCGACTGGGGCAAGGGTTACCATACTCAGTACGA,PBM binding z-score,[1],1.16
same,PBM binding z-score,[2],1.49
same,PBM binding z-score,[3],1.3
same,PBM binding z-score,[4],-0.851
same,PBM binding z-score,[5],1.71
same,PBM binding z-score,[6],0.704
same,PBM binding z-score,[7],-0.463
same,PBM binding z-score,[8],0.0843
CCGACTGGGGCAGAAAGGTTACCAAACCATCCGG,PBM binding z-score,[1],2.23
same,PBM binding z-score,[2],1.52
same,PBM binding z-score,[3],1.35
same,PBM binding z-score,[4],-0.609
same,PBM binding z-score,[5],1.66
same,PBM binding z-score,[6],0.905
same,PBM binding z-score,[7],-0.598
same,PBM binding z-score,[8],-0.377
AGAATGAGGTTACCAAAGATCAGGCAAACGCTTG,PBM binding z-score,[1],0.854
same,PBM binding z-score,[2],1.97
same,PBM binding z-score,[3],1.63
same,PBM binding z-score,[4],1.16
same,PBM binding z-score,[5],2.65
same,PBM binding z-score,[6],2.84
same,PBM binding z-score,[7],0.538
same,PBM binding z-score,[8],-0.192
TGCCAAAGTTCAAAGGTAACGTAAGTATCCACAC,PBM binding z-score,[1],3.8
same,PBM binding z-score,[2],6.37
same,PBM binding z-score,[3],6.18
same,PBM binding z-score,[4],4.65
same,PBM binding z-score,[5],7.16
same,PBM binding z-score,[6],3.44
same,PBM binding z-score,[7],-0.0439
same,PBM binding z-score,[8],5.01
ATCTCTAGGTAAAAGTTCAGTGACTCCCGAGGAT,PBM binding z-score,[1],2.46
same,PBM binding z-score,[2],2.04
same,PBM binding z-score,[3],2.16
same,PBM binding z-score,[4],0.624
same,PBM binding z-score,[5],1.75
same,PBM binding z-score,[6],1.32
same,PBM binding z-score,[7],0.142
same,PBM binding z-score,[8],1.69
TCTTGTAGATCACCAGGTTAAGAAAGCTGGCCAA,PBM binding z-score,[1],0.501
same,PBM binding z-score,[2],0.343
same,PBM binding z-score,[3],-0.0575
same,PBM binding z-score,[4],1.03
same,PBM binding z-score,[5],1.06
same,PBM binding z-score,[6],1.06
same,PBM binding z-score,[7],0.422
same,PBM binding z-score,[8],0.245
GCATATAGGTAATACAAGGTGAATGTCCGATTGT,PBM binding z-score,[1],0.685
same,PBM binding z-score,[2],0.413
same,PBM binding z-score,[3],0.66
same,PBM binding z-score,[4],0.0909
same,PBM binding z-score,[5],0.689
same,PBM binding z-score,[6],4.18
same,PBM binding z-score,[7],0.928
same,PBM binding z-score,[8],-0.178
TCTTGTAGATCAAGAGGAGGTTAAGAAAGATCGA,PBM binding z-score,[1],0.486
same,PBM binding z-score,[2],0.616
same,PBM binding z-score,[3],0.204
same,PBM binding z-score,[4],0.251
same,PBM binding z-score,[5],0.72
same,PBM binding z-score,[6],0.611
same,PBM binding z-score,[7],-0.142
same,PBM binding z-score,[8],-0.158

# Reference: the supplement of paper PMC6555819
